This is part of a sample that, as a whole, favours compounds with a hit. Of some 83,000 tested, about 20% had one in any assay.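 Results are percent growth after 48 hours of single-concentration exposure. 100 means growth as in untreated cells, lower positive values show inhibition; negative values down to -100 show cell death.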 Values without a mark were called inactive. Active and inactive are the calls of the source. How the source made its calls: active means growth percent below 10; inactive means the rest.
Each compound was assayed on OVCAR-4 ovarian (assay: NCI-60 one-dose screen, 48 h (100 = growth as untreated, 0 = no growth, -100 = all killed)). Conditions: 10 µM.

| SMILES | growth |
| --- | --- |
| CCOC(=O)c1cc(C(=O)c2cc(OC)c(OC)c(OC)c2)n2ncc3ccccc3c12 | 83.8% |
| Cc1c(Cl)cccc1NC(=O)CCCl | 111% |
| Cc1ccc(S(=O)(=O)N(C)CCCCCC(=O)O)cc1 | 106% |
| COc1cc(-c2nn(-c3cccc(NC(=O)NCCNS(=O)(=O)c4ccc(Cl)cc4)c3)cc2-c2ccncc2)ccc1Cl | 33.3% |
| CC(=O)Oc1cc(OC(C)=O)c2ccccc2c1OC(C)=O | 86% |
| COc1cc(-c2nn(-c3cccc(NC(=O)CN4CCOCC4)c3)cc2-c2cccnc2)ccc1Cl | 101% |
| Cc1ccc(NCCNCC(C)(C)O)c2c(=O)c3ccc(Cl)cc3sc12 | 62.5% |
| COC(=O)C1(O)NC(=C(C#N)C#N)C(C#N)=C1C(=O)c1ccc(OC)c(OC)c1 (stereo not given) | 118% |
| CCN(CC)CCOc1ccc2c(c1O)C(=O)c1ccccc1C2=O | 85.5% |
| COc1cc(-c2nn(-c3ccc(NC(=O)NCCCNC(=O)c4ccccc4)cc3)cc2-c2ccncc2)ccc1Cl | 44.4% |
| COc1ccc2nc(-c3ccc(Cl)cc3)cc(-c3nnc(SC/C(=N\O)c4ccccc4)n3-c3ccccc3)c2c1 | 84.5% |
| CCOS(=O)(=O)c1c(C(C)C)cc(C(C)C)cc1C(C)C | 120% |
| O=S(=O)(O)c1cccc(Nc2ccc3ccccc3c2)c1 | 99% |
| CN(C)CCCSc1ccccc1NC1=C(Cl)C(=O)C(Nc2ccccc2SCCCN(C)C)=C(Cl)C1=O | -95.3% (active) |
| Brc1ccc2c(c1)-c1ccccc1C1=NCCN12 | 0.91% (active) |
| CC(C)CCN(CCC(C)C)CC(=O)Nc1ccc(S(=O)(=O)c2ccc(NC(=O)CN(CCC(C)C)CCC(C)C)cc2)cc1 | 73.7% |
| CCNCC(=O)Nc1ccc(C(=O)OCC)cc1 | 102% |
| O=C(NCCCNS(=O)(=O)c1ccc(Cl)cc1)Nc1ccc(-n2cc(-c3ccncc3)c(-c3ccc(Cl)c(O)c3)n2)cc1 | 44.2% |
| C1CN(CC2CCC(CN3CCOCC3)O2)CCO1 (stereo not given) | 107% |
| CCN(CC)CC(=O)N(CC)c1ccc(C)c(Cl)c1 | 107% |

| SMILES | growth |
| --- | --- |
| CC(CN(C)C)Oc1ccc(OC(C)CN(C)C)c2c1C(=O)c1ccccc1C2=O (stereo not given) | 72% |
| O=C1c2ccccc2C(=O)c2c1ccc(C(Br)Br)c2[N+](=O)[O-] | -23.9% (active) |
| COc1cc(-c2nn(-c3cccc(NC(=O)CCN4CCN(c5ccccc5)CC4)c3)cc2-c2ccncc2)ccc1Cl | 34% |
| O=C(Nc1ccc(F)cc1)c1cc2ccccc2cc1O | 57.8% |
| O=C(Nc1ccc2c(O)cc(S(=O)(=O)O)cc2c1)c1ccc([N+](=O)[O-])cc1 | 103% |
| CN(C)CCCOc1cccc(NC2=C(Cl)C(=O)C(Nc3cccc(OCCCN(C)C)c3)=C(Cl)C2=O)c1 | -98.8% (active) |
| COc1cc(OC)c2c(=O)c(O)c(-c3ccccc3)oc2c1 | 65.3% |
| CC(=O)Nc1ccc(CC[C@H]2CCC/C=C/[C@@H]3C[C@H](O)C[C@H]3[C@H](O)/C=C/C(=O)O2)cc1 | 18.4% |
| Nc1ncnc2c1ncn2C1(CO)OCC(O)C(O)C1O (stereo not given) | 111% |
| O=C(Nc1cccc2c1CCCC2)c1cc2ccccc2cc1O | 56.8% |
| CN(C)CCCOc1ccccc1NC1=C(Cl)C(=O)C(Nc2ccccc2OCCCN(C)C)=C(Cl)C1=O | -98.7% (active) |
| O=C(N/N=C/c1ccc([N+](=O)[O-])cc1)c1ccccc1Nc1cccc(C(F)(F)F)c1 | 98.2% |
| NNC(=O)Oc1c(Cl)cc(Cl)cc1[N+](=O)[O-] | 113% |
| Nc1ccc(/C=N/Nc2ccnc3c(O)cccc23)c2cccnc12 | 30.5% |
| O=S(=O)(O)c1ccc(Cl)cc1 | 114% |
| COc1cc(-c2nn(-c3cccc(NC(=O)NCCNC(=O)c4cccc(C(F)(F)F)c4)c3)cc2-c2ccncc2)ccc1Cl | 49.4% |
| CCOC(=O)c1cc(C(=O)c2cc(OC)c(OC)c(OC)c2)n2ccc(-c3cc[n+](CC(=O)c4cc(OC)c(OC)c(OC)c4)cc3)cc12 | -33.2% (active) |
| CCOC(=O)c1cc(C(=O)c2cc(OC)c(OC)c(OC)c2)n2nc(C)ccc12 | 51.8% |
| CCOC(=O)c1cc(C(=O)c2ccc(Cl)cc2)n2ccc(-c3cc[n+](CC(=O)c4ccc(OC)cc4)cc3)cc12 | 29.7% |
| C/C=C/CSC(C)(C)C(=O)NC | 117% |

What follows are compounds tested on SK-OV-3 ovarian in the same assay as above. Conditions: 10 µM.

| SMILES | growth |
| --- | --- |
| CCOC(=O)c1cc(C(=O)c2cc(OC)c(OC)c(OC)c2)n2ncc3ccccc3c12 | 83.4% |
| Cc1c(Cl)cccc1NC(=O)CCCl | 104% |
| Cc1ccc(S(=O)(=O)N(C)CCCCCC(=O)O)cc1 | 112% |
| COc1cc(-c2nn(-c3cccc(NC(=O)NCCNS(=O)(=O)c4ccc(Cl)cc4)c3)cc2-c2ccncc2)ccc1Cl | 19.3% |
| CC(=O)Oc1cc(OC(C)=O)c2ccccc2c1OC(C)=O | 76.8% |
| COc1cc(-c2nn(-c3cccc(NC(=O)CN4CCOCC4)c3)cc2-c2cccnc2)ccc1Cl | 95.8% |
| Cc1ccc(NCCNCC(C)(C)O)c2c(=O)c3ccc(Cl)cc3sc12 | 79.1% |
| COC(=O)C1(O)NC(=C(C#N)C#N)C(C#N)=C1C(=O)c1ccc(OC)c(OC)c1 (stereo not given) | 98.6% |
| CCN(CC)CCOc1ccc2c(c1O)C(=O)c1ccccc1C2=O | 77.6% |
| COc1cc(-c2nn(-c3ccc(NC(=O)NCCCNC(=O)c4ccccc4)cc3)cc2-c2ccncc2)ccc1Cl | 23.8% |
| COc1ccc2nc(-c3ccc(Cl)cc3)cc(-c3nnc(SC/C(=N\O)c4ccccc4)n3-c3ccccc3)c2c1 | 99.9% |
| CCOS(=O)(=O)c1c(C(C)C)cc(C(C)C)cc1C(C)C | 108% |
| O=S(=O)(O)c1cccc(Nc2ccc3ccccc3c2)c1 | 87.9% |
| CN(C)CCCSc1ccccc1NC1=C(Cl)C(=O)C(Nc2ccccc2SCCCN(C)C)=C(Cl)C1=O | 93.6% |
| Brc1ccc2c(c1)-c1ccccc1C1=NCCN12 | -3.44% (active) |
| CC(C)CCN(CCC(C)C)CC(=O)Nc1ccc(S(=O)(=O)c2ccc(NC(=O)CN(CCC(C)C)CCC(C)C)cc2)cc1 | 84.3% |
| CCNCC(=O)Nc1ccc(C(=O)OCC)cc1 | 99.8% |
| O=C(NCCCNS(=O)(=O)c1ccc(Cl)cc1)Nc1ccc(-n2cc(-c3ccncc3)c(-c3ccc(Cl)c(O)c3)n2)cc1 | 68.8% |
| C1CN(CC2CCC(CN3CCOCC3)O2)CCO1 (stereo not given) | 90.2% |
| CCN(CC)CC(=O)N(CC)c1ccc(C)c(Cl)c1 | 93.1% |

| SMILES | growth |
| --- | --- |
| CC(CN(C)C)Oc1ccc(OC(C)CN(C)C)c2c1C(=O)c1ccccc1C2=O (stereo not given) | 45.1% |
| O=C1c2ccccc2C(=O)c2c1ccc(C(Br)Br)c2[N+](=O)[O-] | 88.1% |
| COc1cc(-c2nn(-c3cccc(NC(=O)CCN4CCN(c5ccccc5)CC4)c3)cc2-c2ccncc2)ccc1Cl | 26.7% |
| O=C(Nc1ccc(F)cc1)c1cc2ccccc2cc1O | 52.2% |
| O=C(Nc1ccc2c(O)cc(S(=O)(=O)O)cc2c1)c1ccc([N+](=O)[O-])cc1 | 82.7% |
| CN(C)CCCOc1cccc(NC2=C(Cl)C(=O)C(Nc3cccc(OCCCN(C)C)c3)=C(Cl)C2=O)c1 | 98.2% |
| COc1cc(OC)c2c(=O)c(O)c(-c3ccccc3)oc2c1 | 81.1% |
| CC(=O)Nc1ccc(CC[C@H]2CCC/C=C/[C@@H]3C[C@H](O)C[C@H]3[C@H](O)/C=C/C(=O)O2)cc1 | 29.8% |
| Nc1ncnc2c1ncn2C1(CO)OCC(O)C(O)C1O (stereo not given) | 98.2% |
| O=C(Nc1cccc2c1CCCC2)c1cc2ccccc2cc1O | 37% |
| CN(C)CCCOc1ccccc1NC1=C(Cl)C(=O)C(Nc2ccccc2OCCCN(C)C)=C(Cl)C1=O | -24.3% (active) |
| O=C(N/N=C/c1ccc([N+](=O)[O-])cc1)c1ccccc1Nc1cccc(C(F)(F)F)c1 | 103% |
| NNC(=O)Oc1c(Cl)cc(Cl)cc1[N+](=O)[O-] | 102% |
| Nc1ccc(/C=N/Nc2ccnc3c(O)cccc23)c2cccnc12 | 85.7% |
| O=S(=O)(O)c1ccc(Cl)cc1 | 92.6% |
| COc1cc(-c2nn(-c3cccc(NC(=O)NCCNC(=O)c4cccc(C(F)(F)F)c4)c3)cc2-c2ccncc2)ccc1Cl | 49.9% |
| CCOC(=O)c1cc(C(=O)c2cc(OC)c(OC)c(OC)c2)n2ccc(-c3cc[n+](CC(=O)c4cc(OC)c(OC)c(OC)c4)cc3)cc12 | 99.3% |
| CCOC(=O)c1cc(C(=O)c2cc(OC)c(OC)c(OC)c2)n2nc(C)ccc12 | 24.1% |
| CCOC(=O)c1cc(C(=O)c2ccc(Cl)cc2)n2ccc(-c3cc[n+](CC(=O)c4ccc(OC)cc4)cc3)cc12 | 91.1% |
| C/C=C/CSC(C)(C)C(=O)NC | 95.6% |

— PubChem BioAssay (NCI)
